Screens: PubChem BioAssay, National Center for Advancing Translational Sciences (NCATS)
TRPV1 agonist: agonists of human vanilloid receptor 1 (TRPV1); Q8NER1; TRPV1-expressing cells, Fluo-8 calcium influx, agonist mode; activation, % at 8.33 µM; hit rate 0.19% among 320,000; AID 540275; in the data active means activation above about 80%; inconclusive means between about 30% and that limit; further: 0% is about no effect
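TRPV1-expressing cells were cultured overnight at 35.5C and loaded with Fluo-8 calcium dye for 40 to 90 min at room temperature. After a 10 s baseline, compound was added and calcium influx was read kinetically for 3 min (ex 480/em 520 nm).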
Giardia kill: Giardia lamblia killing. Giardia lamblia trophozoite viability. activity change, % at 7.66 µM, hits read low. hit rate 0.15% among 340,000. AID 540267; in the data active means activity change below about -80%; inconclusive means between about -30% and that limit;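 further: parasites exposed to compound for two days anaerobically before the ATP read; on the % scale 0 is the no-effect control and ±100 the full control effect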
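Trophozoites 100 cells/well + cpd; 48 hrs, 37 deg C, anaerobic. ATPLite 1-Step added, 15-30 min RT, luminescence read (ATP-based viability).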
ELG1 DNA repair: blocks ELG1-dependent DNA repair in HEK293T cells; HEK293T ELG1-luciferase reporter, luminescence, 16 h; DNA damage induced by 5-fluorouridine; Potency, µM (titrated, usually from 46.1 µM), without a hit: top-dose activity change, negative = inhibition, most hits filed as inhibitors; hit rate 2.3% among 330,000; AID 504467; further: potency means the concentration at half of the fitted maximal effect; on the % scale 0 is the no-effect control and ±100 the full control effect; nearly all actives have a fitted effect of over 55% in size
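Reporter activity after DNA damage by 5-fluorouridine is monitored. Compound-treated cells incubate 16 hr at 37 °C, then ONE-Glo is added for 30 min before luminescence reading.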
TRPV1 PAM: human TRPV1 potentiation; TRPV1-expressing cells, Fluo-8 calcium influx, capsaicin EC20 potentiation; potentiation, % at 8.33 µM; Q8NER1; AID 540277; hit rate 0.02% among 320,000; in the data active means potentiation above about 80%; inconclusive means between about 30% and that limit; further: 0% is about no effect
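Fluo-8 calcium influx in TRPV1-expressing cells, kinetic read (ex 480/em 520 nm). Compound added and read 3 min for agonist activity, followed by capsaicin at EC20 final and 2 min further read for enhancement.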
FUS suppressor: suppressors of FUS proteinopathy in yeast; S. cerevisiae FUS-expressing, growth rescue, OD600, 24 h; Potency, µM (series often up to 76.6 µM), usual class: activators; hit rate 0.24% among 390,000; AID 1347120;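 further: potency means the concentration at half of the fitted maximal effect; plate controls were DMSO vehicle for no effect and reference control for full effect; nearly all actives have a fitted effect of over 55% in size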
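Quantitative HTS measuring growth restoration of FUS-toxic yeast. Galactose-induced cells (OD 0.005) were exposed 24hr at 30C to compounds at several concentrations, then absorbance at 600 nm was recorded.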
* hit, by the source's call. This is a sample that favours compounds with a hit; in the whole collection about 2.3% have one here. Unless noted, the call rests on the fitted dose curve; in most records, active means well fitted curve in the direction sought with a large enough effect; inconclusive means small, poorly fitted or top-dose-only effect, or another doubt; inactive means no such curve, though single readings can be large; an effect the other way counts as inactive or inconclusive.

How did O=C(NCCc1c[nH]c2ccccc12)C(=O)NCC1OCCCN1S(=O)(=O)c1cc(F)ccc1F (configuration not stated) do in these assays?
TRPV1 agonist: 10; Giardia kill: -4; ELG1 DNA repair: 21µM*; TRPV1 PAM: 1; FUS suppressor: inactive

How did CC(=O)C[C@@H]1OC2CCCCC2N1S(=O)(=O)c1ccc(C)cc1 (some centres not stated) do in these assays?
FUS suppressor: inactive

Results for CCOc1ccc(NC(=O)Cn2c3ncccc3c(=O)n2-c2ccc(CC)cc2)cc1 ?
FUS suppressor: inactive

Results for COc1ccc(N2CCN(C(=O)CSc3nc4ccccc4nc3Cc3ccc(Cl)cc3)CC2)cc1 ?
FUS suppressor: 32µM*

What do the screens show for `Cc1ccc(C)c2[nH]c(=O)c(CN(CC3CCCO3)C(=S)NCc3ccco3)cc12` (configuration not stated)?
TRPV1 agonist: 9; Giardia kill: -14; ELG1 DNA repair: inconclusive; TRPV1 PAM: 2; FUS suppressor: inconclusive

What do the screens show for `CC(=O)N1N=C(c2c(-c3ccccc3)c3cc(Br)ccc3[nH]c2=O)CC1c1ccco1` (configuration not stated)?
TRPV1 agonist: -1; Giardia kill: 5; ELG1 DNA repair: inconclusive; TRPV1 PAM: 3; FUS suppressor: inactive

Results for CCOC(=O)N1CCN(C(=O)COc2cccc3c2CCN(Cc2ccccc2C)C3=O)CC1 ?
TRPV1 agonist: 2; Giardia kill: -4; ELG1 DNA repair: inconclusive; TRPV1 PAM: 2; FUS suppressor: inactive

What do the screens show for `Cc1nn2c(NCc3ccccn3)c3c(nc2c1-c1ccccc1)CCC3`?
TRPV1 agonist: 27; Giardia kill: -13; ELG1 DNA repair: 10µM*; TRPV1 PAM: -3; FUS suppressor: inactive

Results for COc1ccc(NC(=O)c2cc3ccccc3cc2OC)cc1 ?
TRPV1 agonist: 20; Giardia kill: -2; ELG1 DNA repair: inconclusive; TRPV1 PAM: inconclusive; FUS suppressor: inactive

What do the screens show for `CS(=O)(=O)c1ccc(Nc2nc(C(N)Cc3ccc(Cl)cc3)cs2)cc1` (configuration not stated)?
FUS suppressor: inactive

How did COc1ccc(-c2csc3ncnc(N4CCN(c5ccccc5Cl)CC4)c23)cc1 do in these assays?
TRPV1 agonist: 2; Giardia kill: 1; ELG1 DNA repair: 13µM*; TRPV1 PAM: -40; FUS suppressor: inactive

How did COc1cc(-c2cc(C(=O)Nc3ccc(S(N)(=O)=O)cc3)c3ccccc3n2)cc(OC)c1OC do in these assays?
TRPV1 agonist: -1; Giardia kill: 9; ELG1 DNA repair: inconclusive; TRPV1 PAM: -7; FUS suppressor: inactive

How did Cc1ccccc1OCc1nc2ccccc2c(=O)n1/N=C/c1c[nH]c2ccccc12 do in these assays?
TRPV1 agonist: 0; Giardia kill: 10; ELG1 DNA repair: inconclusive; TRPV1 PAM: 14; FUS suppressor: inactive

How did C=CCn1cc(C(=O)NCC2CCCO2)c(=O)c2cc(S(=O)(=O)N3CCCCCC3)ccc21 (configuration not stated) do in these assays?
TRPV1 agonist: inconclusive; Giardia kill: 13; ELG1 DNA repair: 10µM*; TRPV1 PAM: -19; FUS suppressor: inactive

How did CC(C)OC(=O)c1cc2c(ccn2-c2ccc(F)cc2)n1CC(=O)N1CCN(C(=O)c2ccco2)CC1 do in these assays?
TRPV1 agonist: 3; Giardia kill: inconclusive; ELG1 DNA repair: 8.2µM*; TRPV1 PAM: -4; FUS suppressor: inactive

What do the screens show for `COCCCNC(=O)c1ccc(Cn2c(=O)c3ccccc3n(CC(N)=O)c2=O)cc1`?
FUS suppressor: inactive

Results for O=C1c2cccc3cccc(c23)C(=O)N1CCN1CCN(CC(O)COCc2ccc(Cl)cc2)CC1 (configuration not stated) ?
TRPV1 agonist: 1; Giardia kill: 7; ELG1 DNA repair: 21µM*; TRPV1 PAM: -1

How did CCN1CC2=C(OC(N)=C(C#N)C2c2cccs2)/C(=C/c2cccs2)C1 (configuration not stated) do in these assays?
TRPV1 agonist: 2; Giardia kill: 7; ELG1 DNA repair: 16µM*; TRPV1 PAM: 3; FUS suppressor: inactive

Results for CC1Cc2nc(SCC(=O)N3CCN(c4ccccc4)CC3)n(C)c(=O)c2S1 (configuration not stated) ?
TRPV1 agonist: 1; Giardia kill: -17; ELG1 DNA repair: -23%; TRPV1 PAM: 15; FUS suppressor: inactive

How did S=C1SCN(Cc2cccnc2)CN1Cc1cccnc1 do in these assays?
TRPV1 agonist: -3; Giardia kill: 2; ELG1 DNA repair: 23µM*; TRPV1 PAM: 3; FUS suppressor: inactive

How did CCc1ccc(N/C(N)=N/c2nc(CSc3ccccn3)cc(=O)[nH]2)cc1 do in these assays?
TRPV1 agonist: 7; Giardia kill: 9; ELG1 DNA repair: 23µM*; TRPV1 PAM: 3; FUS suppressor: inactive

How did COc1ccc(N2CCN(c3ncnc4scc(-c5ccccc5)c34)CC2)cc1 do in these assays?
TRPV1 agonist: 0; Giardia kill: -14; ELG1 DNA repair: 16µM*; TRPV1 PAM: -2; FUS suppressor: inactive

What do the screens show for `CCOC(=O)c1ccccc1NC(=O)COC(=O)c1cc([N+](=O)[O-])ccc1N1CCOCC1`?
TRPV1 agonist: 25; Giardia kill: 4; ELG1 DNA repair: inconclusive; TRPV1 PAM: 3; FUS suppressor: inactive

Results for CC(=O)c1ccccc1C(=O)N1CCCC(CCC(=O)N2CCN(c3ccccn3)CC2)C1 (configuration not stated) ?
TRPV1 agonist: -4; Giardia kill: -8; ELG1 DNA repair: 23µM*; TRPV1 PAM: 4; FUS suppressor: inactive

Results for COC(=O)c1c(/N=C/N(C)C)sc2c1CCN(c1ncc(C(F)(F)F)cc1Cl)C2 ?
TRPV1 agonist: -1; Giardia kill: 10; ELG1 DNA repair: 18µM*; TRPV1 PAM: -3; FUS suppressor: inconclusive

Results for COc1ccc(-c2c(-c3ccsc3)oc3c2C(O)CCC3)cn1 (configuration not stated) ?
FUS suppressor: inactive

How did Cc1ccc(S(=O)(=O)c2nnn3c2nc(N2CCC(C(N)=O)CC2)c2cc(Cl)ccc23)cc1C do in these assays?
FUS suppressor: 25µM*

What do the screens show for `O=C(CSc1nc2cc3ccccc3cc2[nH]1)Nc1cccc(C(F)(F)F)c1`?
FUS suppressor: inactive

How did COc1ccc(CCNC(=O)CCc2cn(Cc3ccc(C)cc3)c3ccccc23)c(OC)c1OC do in these assays?
FUS suppressor: inactive

What do the screens show for `CCN(C(=O)Cn1c(=O)n(-c2ccccc2)c(=O)c2ccc(C(=O)NCc3ccc4c(c3)OCO4)cc21)c1cccc(C)c1`?
FUS suppressor: 35µM*

How did Cc1cc(N2CCC(C(=O)N3CCN(c4cccc(C)c4C)CC3)CC2)n2ncnc2n1 do in these assays?
TRPV1 agonist: inconclusive; Giardia kill: -17; ELG1 DNA repair: 21µM*; TRPV1 PAM: -15; FUS suppressor: inactive

What do the screens show for `Cc1nc(N2CCN(C(=O)c3ccco3)CC2)c2c3c(sc2n1)CCCC3`?
TRPV1 agonist: 8; Giardia kill: 0; ELG1 DNA repair: 18µM*; TRPV1 PAM: -20; FUS suppressor: inactive

Results for Cc1cccc(N2CC(c3nc4ccccc4n3CCC3CCCCC3)CC2=O)c1 (configuration not stated) ?
FUS suppressor: inactive
